Screen size: about 340,000 compounds; about 1,700 (0.5%) were called active. Rule as the data show it: active = inhibition above about 40%; inactive = the rest. The full list was thinned out, with actives kept by preference.
Target: Cysteine protease ATG4B (Homo sapiens) (UniProt Q9Y4P1)
Experiment: ATG4B protease inhibitors, primary screen, biochemical, fluorescence, uHTS (AID 504462)
Conditions: ATG4B cleavage of LC3-PLA2, NBD-HPC fluorescence, 1 h; at 8.33 µM; active compounds read high

Cysteine protease ATG4B (Homo sapiens), sequence (Q9Y4P1 whole entry, looked up): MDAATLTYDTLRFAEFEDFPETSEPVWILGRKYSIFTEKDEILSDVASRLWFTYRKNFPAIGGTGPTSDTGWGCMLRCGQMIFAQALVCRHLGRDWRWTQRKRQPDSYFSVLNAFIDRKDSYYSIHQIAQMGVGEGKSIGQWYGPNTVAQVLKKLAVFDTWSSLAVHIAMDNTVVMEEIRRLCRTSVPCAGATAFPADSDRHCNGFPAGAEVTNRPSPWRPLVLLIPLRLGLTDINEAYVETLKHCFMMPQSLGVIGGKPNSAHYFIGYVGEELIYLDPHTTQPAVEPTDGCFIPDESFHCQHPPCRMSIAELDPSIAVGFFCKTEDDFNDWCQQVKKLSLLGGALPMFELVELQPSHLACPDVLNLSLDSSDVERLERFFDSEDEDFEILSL

inhibition, active:
Cc1nc2ccccc2c(-c2ccccc2)c1C(=O)c1ccccc1 80%, O=C1Nc2cc(Cl)c(Cl)cc2N(O)N1c1cc(Cl)cc(Cl)c1 42.3%, Cc1c(NC(=S)NCc2ccc(F)cc2)cccc1[N+](=O)[O-] 77.1%, COc1cccc(/C=N/Nc2ccc(S(=O)(=O)Nc3ccccc3C(=O)O)cc2[N+](=O)[O-])c1O 42.3%, O=C(N/N=C/c1coc2ccccc2c1=O)c1cc2ccccc2o1 61.1%, COc1ccc(/C=C2/CCCc3ccccc3C2=O)cc1 42.3%, CCOC(=O)C(C)Sc1nc2ccccc2c(=O)n1CC1CCCCC1 (stereo not given) 41.4%, CCc1ccccc1NC(=O)/C(=C/c1ccccc1)c1ccccc1 59.5%, CC(C)c1ccc2c(c1)c(SC(C)(C)C)c(CC(C)(C)C(=O)O)n2Cc1ccc(Cl)cc1 56.2%, O=C(NCc1ccccc1)[C@H]1C[C@@H]1[C@H](NP(=O)(c1ccccc1)c1ccccc1)c1ccccc1 55.2%, O=C(O)C(c1ccccc1)N1C(=O)/C(=C\c2ccc(-c3cccc(Cl)c3)o2)SC1=S (stereo not given) 59.4%, Cc1nn(-c2ccccc2)c(C)c1/C=N/NC(=O)CSc1nc2ccccc2c(=O)n1-c1ccccc1 45.1%, COc1ccc(NC(=O)COc2ccc(C(=O)c3ccc(F)cc3)cc2)cc1S(N)(=O)=O 97.7%, O=C(COC(=O)/C(=C/c1cccs1)c1cccs1)NCc1ccccc1Cl 56%, Cc1c(Cl)cccc1NC(=S)NCc1ccc2c(c1)OCO2 57.9%, Cc1ccc(CSc2nc(-c3ccccc3)c(C#N)c(=O)[nH]2)cc1 49.2%, O=C(Nc1nnc(SCc2ccccc2Cl)s1)c1cccc([N+](=O)[O-])c1 71.7%, Cc1ncc(CC(=O)n2cc(C(=O)c3cc(Cl)ccc3O)cn2)s1 80%

inhibition, inactive:
CCNC(=O)c1ccc(OCC(=O)Nc2ccc(F)cc2)c(OC)c1 2.31%, Cn1c(=O)c2c(SCC(=O)N3CCOCC3)nc(C3CC3)nc2n(C)c1=O -4.88%, O=C1/C(=C/c2cccs2)CCc2ccccc21 15.7%, S=C(NCCc1ccccc1)NCC1CCCO1 (stereo not given) -7.53%, COC(=O)Cc1ccc(NC(=S)NCc2ccccc2)cc1 8.5%, O=C(COC(=O)c1cc(=O)[nH]c2ccccc12)Nc1nc(-c2cccc(Br)c2)cs1 -32.4%, O=C(CNC(=O)c1ccccc1)NCC(=O)OCc1ccc(Cl)cc1 -3.69%, Fc1ccc2c(c1)C(c1cccnc1)=NNC(c1cccs1)=N2 -1.31%, O=C(CN(C(=O)c1csnn1)c1ccc(Br)cc1)NC1CCCC1 -4.03%, CCOC(=O)C1=C(C)c2ccccc2OC1(C)C(=O)OCC (stereo not given) 2.41%, Cc1c(Cl)cccc1NC(=O)CC1SC(=NCC2CCCO2)NC1=O (stereo not given) 1.67%, Cc1ccccc1CSc1nnc(-c2ccccc2)c(=O)[nH]1 11.3%, CC1Cc2ccccc2N1C1=CC(=O)CC(C)(C)C1 (stereo not given) -2.3%, CCCCn1c(N)c(N(CC)C(=O)c2ccccc2C(F)(F)F)c(=O)[nH]c1=O 1.66%, COC(=O)c1c(NC(=O)CSc2nncs2)sc2c1CCCCC2 -14.5%, CCN1CCN(C(=O)c2ccc(CN(c3ccc(C)c(C)c3)S(C)(=O)=O)cc2)CC1 -3.29%, CCCc1ccc(C(=O)[C@@H]2[C@@H](C(C)=O)N3c4ccc(F)cc4C=C[C@@H]3[C@@]23C(=O)Nc2ccccc23)cc1 7.49%, C/C(=N\NC(=O)CSc1nc2ccccc2c(=O)n1-c1ccccc1C)c1cccs1 8.49%, Cc1c(Cl)c([N+](=O)[O-])nn1CCCC(=O)NC(C)c1ccccc1 (stereo not given) 19.6%, CC(C)CC(=O)NC(=S)Nc1ccc(F)cc1F 0.36%, C/C=N/NC(=O)CCCC(=O)N/N=C/C -3.09%, O=C(NCCS(=O)(=O)c1ccc(Br)cc1)c1ccccc1Cl 4.71%, Cc1ccc(NNC(=O)C2CCC2)cc1C -8.25%, CO/N=C/c1ccc(N2CCN(C(=O)c3cccc(Cl)c3)CC2)c([N+](=O)[O-])c1 -0.58%, COc1ccc(Br)cc1/C=N/Nc1ccc(S(=O)(=O)Nc2ccccc2C(=O)O)cc1[N+](=O)[O-] 12.8%, NC(=O)CSc1nnc(NC(=O)c2ccc3ccccc3c2)s1 5.71%, CCOc1ccc(CC(=O)NCCS(=O)(=O)N2CCN(c3ccccc3)CC2)cc1 -6.99%, Fc1ccccc1N=C1Nc2cccc3cccc1c23 -6.86%, COc1ccc(NC(=O)C(CC(C)C)NS(=O)(=O)c2ccc3c(c2)CCN3C(C)=O)cc1OC (stereo not given) -5.12%, CN1CCN(Cc2nc3cc(NC(=O)COc4ccc([N+](=O)[O-])cc4)ccc3n2C)CC1 -4.73%, Cc1cc([N+](=O)[O-])nn1CCCC(=O)Nc1cccnc1Cl -6.6%, O=C(Nc1ccc(F)c(Cl)c1)C1CCN(S(=O)(=O)c2cccnc2)CC1 -11.3%, Cc1ccccc1CCNC(=O)C1CCC(=O)N(Cc2ccc(Cl)cc2)C1 (stereo not given) 0.05%, CC(C)CCNC(=O)C1CCCN(S(=O)(=O)c2ccc(F)cc2)C1 (stereo not given) 0.97%, O=C(CN1CCOCC1)Nc1c(-c2ccccc2)c2cc(Br)ccc2[nH]c1=O 3.52%, O=C(CCc1ccccc1)Nc1ccc(NC(=O)C2CC2)nc1 -15.9%, O=C(c1ccc(S(=O)(=O)N2CCCC2)cc1)N1CCN(c2ccccc2F)CC1 0.98%, CN(C)S(=O)(=O)c1ccc(N/C=C(\[N+](=O)[O-])S(=O)(=O)c2ccccc2)cc1 0.88%, O=C1CSC(=S)N1c1ccc(Cl)c(Cl)c1 4.82%, CCNC(=S)Nc1cccc(Cl)c1C -7.76%, COC(=O)c1c(NC(=O)CN(c2ccc(C)c(C)c2)S(C)(=O)=O)sc2c1CCCC2 -3.55%, CC(=O)C1(C)N(O)C(C)(C)C(c2cccs2)=[N+]1[O-] (stereo not given) 6.58%, Cc1sc2nc(CC(N)=O)[nH]c(=O)c2c1-c1ccccc1 5.21%, CN(C)C(=O)c1ccc(NC(=O)COC(=O)c2cc3c(s2)CCCCC3)cc1 -5.46%, O=C(COc1cc(Cl)c(Cl)cc1Cl)NC(=O)NC1CCCC1 -1.73%, O=C(Nc1ccn(CCCNCc2ccc3[nH]ccc3c2)c(=O)n1)OCc1ccccc1 -8.68%, O=C(Nc1cc(S(=O)(=O)Nc2ccc(Cl)cc2)ccc1O)c1ccc(F)cc1F 13.4%, CC(=O)N1CCN(C(=O)c2cc(-c3ccc(Cl)s3)nc3ccccc23)CC1 2%, CCOC(=O)c1c(-c2ccccc2)oc2ccc(OCC(=O)NN)cc12 -2.49%, O=C(c1cnn(-c2ccc(Cl)cc2)c1)c1ccccc1O 14.8%, COc1ccc(/C=C2\SC(=O)N(CCC(=O)NCCCn3ccnc3)C2=O)cc1 3.21%, COc1ccc(OCCNC(=O)c2cc(C3CC3)nc3c2cnn3C(C)C)cc1 -0.45%, CCCN1C2CCCC1CC(NC(=O)c1cccc(OC)c1)C2 (stereo not given) -4.61%, COc1ccc(S(=O)(=O)/N=C2\C=C(NS(=O)(=O)c3ccccc3)C(=O)c3ccccc32)cc1 -24.5%, C=CCC1(CC=C)CCCN1C(=O)c1cc(COc2ccc(-n3cncn3)cc2)on1 7.84%, COc1cccc(NC(=O)C/C(C)=N/NC(=O)C2CCCCC2)c1 1.29%, CCCCCCCC1(C)NC(=O)N(CC(=O)Nc2cc(C)on2)C1=O (stereo not given) -10.1%, COc1ccc(CNC(=O)CCCn2nc(C)c([N+](=O)[O-])c2C)cc1 4.24%, Nc1nc(SCC(=O)NCCN2CCOCC2)nc2sc3c(c12)CCC3 -9.91%, CCOCCCn1c(SCC(=O)Nc2cc(OC)ccc2OC)nc2ccccc2c1=O 4.76%, CC(C)(C)OC(=O)NCCCCCC(=O)N/N=C/c1coc2ccccc2c1=O 14.7%, Cc1c(/C=N\NC(=O)c2cc3ccccc3o2)c2ccccc2n1C -15.2%, CSC1=NCCN1C(=O)Cc1cccc2ccccc12 -4.14%, O=C(COc1ccc(Br)cc1F)NCC1(N2CCCCC2)CCCCC1 1.03%, COc1ccc(Br)cc1C(=O)Nc1cccc(C)c1C 7.75%, NC(=O)Cn1cc(/C=N\NS(=O)(=O)c2ccccc2)c2ccccc21 3.11%, CCOC(=O)c1c(C)oc2ccc(OCC(=O)N(CC)CC)cc12 -8.98%, CCc1ccc(C(CNc2nc(C(F)(F)F)nc3ccccc23)N(C)C)cc1 (stereo not given) 19.9%, O=C(Cn1cc(/C=N/NC(=O)c2cccc(C(F)(F)F)c2)c2ccccc21)Nc1ccc(F)cc1 5.83%, Cn1cccc1/C=C1\SC(=S)N(NC(=O)c2ccc(Cl)cc2)C1=O 11.7%, Cc1c(Cl)cccc1NC(=O)NCCCN1CCCC1=O 2.74%, CCCCn1c(N)c(N(CCC(C)C)C(=O)CC2OC(=O)c3ccccc32)c(=O)[nH]c1=O (stereo not given) -0.15%
